Hits are enriched below; roughly 3.6% of the tested compounds scored in any of these assays.
mHTT CaM bind: mutant huntingtin-calmodulin interaction inhibitors – biochemical, AlphaScreen, primary screen. P42858. AlphaScreen His-mHTT/GST-CaM binding, luminescence. inhibition, % at 15 µM. 190,000 compounds, 3.6% hits. AID 1671202, 2021
Target sequence (P42858 whole entry, looked up, change not shown): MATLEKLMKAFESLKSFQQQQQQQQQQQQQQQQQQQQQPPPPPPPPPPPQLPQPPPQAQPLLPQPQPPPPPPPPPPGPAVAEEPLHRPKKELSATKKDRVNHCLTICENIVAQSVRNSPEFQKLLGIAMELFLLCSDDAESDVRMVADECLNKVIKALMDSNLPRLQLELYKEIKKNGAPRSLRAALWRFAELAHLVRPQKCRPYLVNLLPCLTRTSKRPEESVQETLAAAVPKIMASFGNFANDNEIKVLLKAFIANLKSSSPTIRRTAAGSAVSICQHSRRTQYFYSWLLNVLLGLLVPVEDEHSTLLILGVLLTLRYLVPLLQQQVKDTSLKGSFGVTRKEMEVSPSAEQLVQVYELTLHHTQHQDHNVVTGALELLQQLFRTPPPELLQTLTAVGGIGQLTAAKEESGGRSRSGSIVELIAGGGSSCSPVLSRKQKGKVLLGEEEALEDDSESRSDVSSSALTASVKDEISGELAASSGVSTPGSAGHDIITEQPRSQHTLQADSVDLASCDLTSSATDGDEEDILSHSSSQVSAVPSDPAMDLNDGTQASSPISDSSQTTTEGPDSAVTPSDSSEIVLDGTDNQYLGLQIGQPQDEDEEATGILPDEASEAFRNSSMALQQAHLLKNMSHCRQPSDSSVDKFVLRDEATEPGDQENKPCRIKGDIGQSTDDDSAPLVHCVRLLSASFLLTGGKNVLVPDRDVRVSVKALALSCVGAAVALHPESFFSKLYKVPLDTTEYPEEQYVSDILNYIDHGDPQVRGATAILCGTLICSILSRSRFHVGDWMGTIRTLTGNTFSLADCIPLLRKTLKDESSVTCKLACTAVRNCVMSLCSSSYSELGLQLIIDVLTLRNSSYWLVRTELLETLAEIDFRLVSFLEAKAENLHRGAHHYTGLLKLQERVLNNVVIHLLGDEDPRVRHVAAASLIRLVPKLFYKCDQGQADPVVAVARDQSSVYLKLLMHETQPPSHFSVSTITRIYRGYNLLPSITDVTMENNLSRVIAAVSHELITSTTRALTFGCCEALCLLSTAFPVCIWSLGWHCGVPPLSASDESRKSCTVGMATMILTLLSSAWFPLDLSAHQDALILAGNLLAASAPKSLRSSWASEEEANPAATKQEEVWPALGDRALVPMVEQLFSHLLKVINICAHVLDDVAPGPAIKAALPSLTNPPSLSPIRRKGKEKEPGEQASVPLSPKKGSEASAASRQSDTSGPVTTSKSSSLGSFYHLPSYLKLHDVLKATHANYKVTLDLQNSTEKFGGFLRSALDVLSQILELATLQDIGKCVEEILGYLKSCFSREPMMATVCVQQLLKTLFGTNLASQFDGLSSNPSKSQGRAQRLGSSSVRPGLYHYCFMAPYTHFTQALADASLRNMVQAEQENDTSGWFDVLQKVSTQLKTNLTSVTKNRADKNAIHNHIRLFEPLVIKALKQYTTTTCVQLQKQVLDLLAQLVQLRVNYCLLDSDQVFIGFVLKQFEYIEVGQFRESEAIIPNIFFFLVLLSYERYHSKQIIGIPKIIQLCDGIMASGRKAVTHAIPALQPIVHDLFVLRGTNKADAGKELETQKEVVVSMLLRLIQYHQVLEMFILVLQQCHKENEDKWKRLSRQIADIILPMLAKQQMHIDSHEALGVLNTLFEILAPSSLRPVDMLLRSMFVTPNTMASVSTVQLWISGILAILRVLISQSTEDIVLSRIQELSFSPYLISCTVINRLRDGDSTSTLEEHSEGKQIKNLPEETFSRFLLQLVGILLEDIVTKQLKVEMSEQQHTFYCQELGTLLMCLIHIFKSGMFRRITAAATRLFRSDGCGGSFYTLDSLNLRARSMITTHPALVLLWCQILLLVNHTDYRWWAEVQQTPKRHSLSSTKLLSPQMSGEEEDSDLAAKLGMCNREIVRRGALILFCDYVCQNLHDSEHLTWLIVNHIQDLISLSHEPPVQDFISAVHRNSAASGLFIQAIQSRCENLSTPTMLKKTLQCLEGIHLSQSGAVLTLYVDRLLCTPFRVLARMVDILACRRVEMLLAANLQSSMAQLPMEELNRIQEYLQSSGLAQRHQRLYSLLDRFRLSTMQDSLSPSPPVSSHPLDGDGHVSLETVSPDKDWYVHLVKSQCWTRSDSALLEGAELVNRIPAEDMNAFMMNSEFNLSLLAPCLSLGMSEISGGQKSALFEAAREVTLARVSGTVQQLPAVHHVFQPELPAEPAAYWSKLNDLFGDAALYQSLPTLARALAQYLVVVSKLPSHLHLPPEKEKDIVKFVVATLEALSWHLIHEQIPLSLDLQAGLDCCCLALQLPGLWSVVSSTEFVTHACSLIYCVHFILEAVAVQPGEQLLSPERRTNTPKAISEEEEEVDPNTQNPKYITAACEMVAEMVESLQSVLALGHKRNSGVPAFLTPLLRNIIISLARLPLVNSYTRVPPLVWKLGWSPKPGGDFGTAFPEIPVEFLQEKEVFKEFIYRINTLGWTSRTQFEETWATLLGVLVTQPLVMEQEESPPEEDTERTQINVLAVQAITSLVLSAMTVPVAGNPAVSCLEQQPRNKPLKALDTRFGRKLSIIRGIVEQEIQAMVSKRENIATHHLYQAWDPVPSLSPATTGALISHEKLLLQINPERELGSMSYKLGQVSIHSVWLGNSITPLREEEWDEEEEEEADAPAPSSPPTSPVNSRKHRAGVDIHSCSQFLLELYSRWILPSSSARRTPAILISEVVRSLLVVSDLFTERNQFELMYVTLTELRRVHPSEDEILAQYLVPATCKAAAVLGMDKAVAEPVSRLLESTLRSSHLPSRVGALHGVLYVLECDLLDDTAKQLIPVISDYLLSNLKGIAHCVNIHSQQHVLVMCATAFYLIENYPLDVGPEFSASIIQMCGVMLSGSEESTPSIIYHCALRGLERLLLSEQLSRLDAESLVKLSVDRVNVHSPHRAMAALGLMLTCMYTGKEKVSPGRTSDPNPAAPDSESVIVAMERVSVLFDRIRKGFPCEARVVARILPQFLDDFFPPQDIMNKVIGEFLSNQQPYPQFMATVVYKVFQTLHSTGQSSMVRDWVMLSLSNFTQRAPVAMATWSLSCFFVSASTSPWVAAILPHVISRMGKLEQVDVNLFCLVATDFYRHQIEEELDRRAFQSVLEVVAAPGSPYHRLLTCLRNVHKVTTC
Pf apPOL block: Pf-apPOL inhibitors, biochemical, fluorescence; Plasmodium falciparum apicoplast DNA polymerase (apPOL); Recombinant Pf-apPOL, molecular beacon fluorescence, 1.5 h; inhibition, % at 10 µM; 210,000 compounds, 0.25% hits
A number is an active result; i = inactive; nt = not tested or not shown; ! = not active in a repeat. Cut-off read from the data, not from the text of the source: active = inhibition above about 50%; inactive = the rest.

SMILES	mHTT CaM bind	Pf apPOL block
C=CCNc1nc(-c2ccncc2)cs1	i	i
Cc1ccc(-c2ccc(CN3C(C)C(=O)N(Cc4cn(CCC5OCCO5)nn4)CCS3(=O)=O)cc2)cc1 (stereo not given)	i	i
Cc1ccccc1CSC1=NCCN1C(=O)c1ccccc1	i	i
Cn1cc(CC(=O)Nc2ccc3c(c2)OCCO3)c2ccccc21	i	i
C[C@@H](c1ccccc1)N1C[C@H](COCc2ccccc2)Oc2cc(N3CCC[C@H]3CO)ccc2S1(=O)=O	i	i
Nc1ccc2cc(Br)c3ccccc3c2c1	59	nt
CSc1ccc(C(Nc2ccccn2)c2ccc3ccc(C)nc3c2O)cc1 (stereo not given)	78.0	i
O=[N+]([O-])c1ccc(N2CCSCC2)nc1	i	66.2
Cc1ccccc1C1=N/C(=C\c2sccc2C)C(=O)O1	i	i
Cc1ccc2c(c1)NC1(CCN(C(=O)c3ccc(F)cc3)CC1)c1cccn1-2	87	i
COc1ccc(CNC(=O)c2oc(=O)c3ccccc3c2-c2ccc(C)cc2)cc1	i	i
CCn1c(C(=O)NCc2ccccc2F)cc2sc(C)cc21	i	i
O=C(O)CCC(=O)N1CCC(Cc2ccccc2)CC1	i	i
COc1ccc(S(=O)(=O)NCc2ccccc2)c2cccnc12	i	i
COc1ccc(-c2csc(Nc3ccc(O)cc3)n2)cc1OC	70.7	i
CNc1cc(Nc2ccc(C)cc2)c2c3c(onc13)-c1ccccc1C2=O	95.0	i
CCOc1ccccc1CN1CCc2nc(Nc3ccc(OC)cc3OC)ncc2C1	55.1	i
CCCCC[C@H](C)N1C[C@H](COCc2ccccc2)Oc2cc(N3CCC[C@H]3CO)ccc2S1(=O)=O	i	i
Cc1cc(C)c(NC(=O)c2cc3ccccc3c(=O)o2)c(C)c1	i	i
O=S(=O)(Cc1c(F)cccc1Cl)N1CCC(CN2CCCCCC2)CC1	i	i
COc1ccc2c3c(ccc2c1)-c1[nH]c2ccccc2c1CC3	i	nt
COc1ccc(C(=O)Nc2ccccc2Cl)cc1Cl	i	i
Cc1nc2c(C(=O)NCc3ccco3)cnn2c(C)c1Cc1cccc(Cl)c1	i	i
COc1cc(OC)cc(C(=O)Nc2c3c(nn2-c2cccc(C)c2)CSC3)c1	i	i
CCCC1C(C#N)=C(N)SC(N)=C1C#N	i	i
SMILES	mHTT CaM bind	Pf apPOL block
O=C(Cn1c(=O)[nH]c2ccccc2c1=O)NCCc1cccs1	i	i
Cc1ccc(S(=O)(=O)N(CC(=O)NCc2cccnc2)Cc2ccc(Cl)c(Cl)c2)cc1	54.0!	i
COc1ccc(NC(C)=O)cc1NC(=O)c1sc2nc(-c3ccccc3)cn2c1C	52.0	i
COc1cc(SC)ccc1C(=O)N1CCCC1	i	i
O=C(Nc1nnc(-c2ccc([N+](=O)[O-])cc2)s1)c1ccccc1	i	i
COc1ccccc1CC(=O)NCCCc1ccccc1	i	i
O=C(c1ccc(C(F)(F)F)cc1)N1CCC(Cc2nnc(-c3ccccc3)o2)CC1	57	i
NS(=O)(=O)c1ccc(Nc2nc(-c3cccnc3)cs2)cc1	i	i
COc1ccc(Cl)cc1C(=O)Nc1ncc(S(=O)(=O)c2ccc([N+](=O)[O-])cc2)s1	i	i
O=C(c1ccc(F)cc1)N1CCC(CCNS(=O)(=O)c2ccccc2F)CC1	i	i
Cc1nnc(NC(=O)CSc2cn(Cc3ccc(F)cc3)c3ccccc23)s1	i	i
Cc1ccc(Nc2cc(C)nc(-c3ccccc3O)n2)cc1	i	i
CC(C)C1C(=O)N(Cc2cn(Cc3ccco3)nn2)CCS(=O)(=O)N1Cc1ccc(-c2cccc(N(C)C)c2)cc1 (stereo not given)	65	i
CC(=O)NCCc1csc(C2CCN(C(=O)Nc3ccc(F)cc3)CC2)n1	i	i
COc1cccc(CNC(=O)C(=O)Nc2cc(C)cc(C)c2)c1	i	i
CCOc1ccc(C(=O)Nc2c3c(nn2-c2ccccc2C)CSC3)cc1OCC	i	i
Clc1cc2c(c(CSc3nnnn3-c3ccccc3)c1)OCOC2	i	i
O=C1CCC(=O)N1c1ccc(Sc2ccc([N+](=O)[O-])cc2)cc1	i	i
COc1ccc(CN2COc3ccc4c(c3C2)OC(=Cc2cccnc2)C4=O)cc1	i	i
Cc1ccc(N2C(=N)S/C(=C\c3sccc3C)C2=O)cc1C	i	i
O=C1c2ccccc2NC(c2cc3c(cc2[N+](=O)[O-])OCO3)N1c1ccccc1 (stereo not given)	90!	i
COc1ccccc1C=C1Oc2c(ccc3c2CN(c2ccc4c(c2)OCCO4)CO3)C1=O	i	i
COc1ccc(-c2nc3cccnc3n2C2CCN(C(=O)c3cccc(F)c3)C2)cc1 (stereo not given)	i	i
O=C1CC(c2ccccc2)=NN1c1ccccc1S(=O)(=O)O	i	i
Cc1cc(NC(=O)c2ccccc2)cc(C)c1O	i	i
SMILES	mHTT CaM bind	Pf apPOL block
NC(=O)CC12CC3CC(C1)CC(c1ccccc1)(C3)C2	i	i
O=C(Cc1nc(-c2ccccn2)n[nH]1)Nc1ccccc1F	94.5	i
O=C(c1ccccc1)N1CCC(CCNS(=O)(=O)c2ccccc2Cl)CC1	i	i
NC(=O)c1oc2ccccc2c1NC(=O)Cc1cccs1	i	i
O=C(OCc1cc(-c2cc3ccccc3o2)on1)c1cc(=O)c2ccccc2o1	i	i
Cc1ccccc1-n1nc2c(c1NC(=O)Cc1ccccc1)CS(=O)(=O)C2	i	i
COc1ccc(C2Oc3ccc(Cl)cc3C3CC(c4ccco4)=NN32)cc1OC (stereo not given)	60	i
CCc1nc2c(NC(=O)C(C)(C)C)cccn2n1	i	i
CCOc1ccc(CN2CCc3nc(Nc4ccc5c(c4)OCCO5)ncc3C2)cc1OC	53	i
COc1ccc(-c2ccc(/C=C/c3cc(C(F)(F)F)[nH]c(=O)n3)o2)cc1Cl	99	i
O=C(Nc1cc(Cl)ccc1Cl)c1noc2c1CCC2	i	i
COc1ccc(/C=C/c2ccccc2)cc1[C@H]1[C@@H]2C=CCC[C@@]2(C)C(=O)N1Cc1ccccc1	i	i
Cc1cc(N2CCC(C)CC2)n2nc(CN3CCCC(C)C3)nc2n1 (stereo not given)	i	i
O=C(Nc1c2c(nn1-c1ccc(F)cc1)CS(=O)(=O)C2)c1c(F)cccc1F	i	i
O=C1[C@H](Cc2ccccc2)NC/C=C\C[C@H](c2ccc(Cl)cc2)N1Cc1ccccc1	82	i
COc1cccc(NC(=O)C2CC(=O)N(c3cccc(C)c3C)C2)c1 (stereo not given)	i	i
CC1Cc2ccccc2N1C(=O)Cc1cc(-c2ccco2)on1 (stereo not given)	i	i
COc1ccc(-c2csc(Nc3ccccc3)[n+]2CC(O)c2ccc([N+](=O)[O-])cc2)cc1 (stereo not given)	66	i
Cc1nn(-c2ccccc2)c(Cl)c1C(=O)Nc1ccc(I)cc1	i	i
COc1ccc(OC)c(NC(=O)COc2cc(C)ccc2C)c1	i	i
